Reference: PubChem BioAssay AID1527 (The Scripps Research Institute Molecular Screening Center, 2009)
The whole screen tested about 290,000 compounds, of which about 2,600 (0.9%) were called active.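 The calls were made as follows: active = inhibition above the mean of all tested compounds plus 3 SD, cutoff set per screening run (cut at about 7.5% in these data); inactive = the rest.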 For the sample, actives were picked, then their nearest neighbours and some compounds at random.

test system: VIM-2 metallo-beta-lactamase (Pseudomonas aeruginosa); assay: VIM-2 metallo-beta-lactamase inhibitors, primary screen, biochemical, epi-absorbance readout, Pseudomonas aeruginosa enzyme (AID 1527); conditions: purified VIM-2, nitrocefin hydrolysis, epi-absorbance fluorescence; at 5.6 µM; hits give high values;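 also: red hydrolysis product quenches plate fluorescence so inhibitors raise well fluorescence; 0% = enzyme with DMSO and 100% = DMSO without enzyme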

inhibition, active:
CNC(=O)c1ccsc1NC(=O)c1ccc(S(=O)(=O)N2CCOCC2)cc1 18.2%, Nc1c(C(=O)c2cccs2)sc2nsc(SCCN3CCCCC3)c12 13.6%, O=C(NCCCN1CCOCC1)c1cnn2c(-c3ccccc3)cc(-c3ccccc3)nc12 23.4%, Cc1cc([N+](=O)[O-])c(-c2ccc(/C=N/n3cnnc3)o2)cc1Cl 40.1%

inhibition, inactive:
CC(=O)Nc1ccc(-c2nc3ccccc3o2)cc1 -1.18%, CC1CCN(CCCn2c(SCC(=O)NC3CCCC3)nc3ccccc3c2=O)CC1 -1.12%, CCOC(=O)C1=C(O)/C(=C/c2ccc(OCC(=O)Nc3ccc(C)cc3)cc2)N=C1C -1.99%, CCOC(=O)c1ccc2c(c1)nc(C)n2CC -4.24%, CN(C)c1ccc(CNC2C3CC4CC(C3)CC2C4)cc1 (stereo unspecified) -1.88%, CCN(CC)c1ccc(NC(=O)CCc2nnc3ccc(N4CCCCC4)nn23)c(C)c1 -1.16%, COC(=O)CN1C(=O)[C@H]2[C@@H](C3CC3)N3C(=O)CN(Cc4ccc(-c5ccccc5)cc4)C(=O)[C@@]3(Cc3ccccc3)[C@H]2C1=O -2.72%, Cc1cccc(NC(=S)NC(=O)c2ccc(Br)o2)c1 -1.38%, O=C(NCC(=O)N1CCN(c2ncc(C(F)(F)F)cc2Cl)CC1)c1ccc(Br)o1 0.82%, Cc1cccn2c(=O)c3cc(C(=O)NCCN4CCOCC4)c(=N)n(Cc4cccnc4)c3nc12 4.67%, O=C(c1ccco1)N1CCN(C(=O)c2cc(-c3ccccc3F)no2)CC1 -2.41%, Cc1nn(C)c(Oc2ccccc2)c1CCNS(=O)(=O)c1ccc(F)cc1 -2.13%, CCC1(C)Cc2c(sc3nc(SC)nc(N)c23)CO1 (stereo unspecified) -3.26%, COC(=O)c1ccccc1NC(=S)NC(=O)c1ccccc1F -1.44%, O=C(NCCN1CCN(Cc2ccccc2)CC1)c1cc2c(=O)[nH]c3ccccc3c2s1 7.06%, O=C(NCCc1cccc(F)c1)C1CCCN(c2nc3ccccc3s2)C1 (stereo unspecified) 0.44%, O=[N+]([O-])c1ccccc1/C=C/CN1CCCC(CO)C1 (stereo unspecified) -0.68%, Cc1[nH]n(-c2ccccc2)c(=O)c1N=Nc1ccccc1C(=O)N1CCCCC1 -0.74%, COc1cc(/C=C2\CCCc3c2nc2ccccc2c3C(=O)O)cc(Cl)c1O 2.46%, CCOC(=O)C1(Cc2ccccc2C)CCCN(C(=O)CN2C(=O)CSC2=O)C1 (stereo unspecified) -2.37%, COc1ccc(S(=O)(=O)NCC(=O)NCc2cc(=O)n(C)c(=O)n2C)cc1F -1.12%, Cc1nn(-c2cc(Cl)ccc2N)c(=O)c2ccccc12 -2.2%
